Bioassay records from PubChem BioAssay.
D2 ag-1: Beta-Arrestin HTS for Positive Allosteric Modulators of the Human D2 Dopamine Receptor: Agonists; D(2) dopamine receptor (Homo sapiens), P14416; DiscoveRx PathHunter D2 beta-arrestin, luminescence, 90 min; 100% = 57 uM dopamine signal; activation, % (concentration not given with the values); 0.084% of 360,000 active; AID 624465, 2012; in the data active = activation above about 40%; inconclusive = between about 15% and that limit
Target sequence (P14416 whole entry, looked up): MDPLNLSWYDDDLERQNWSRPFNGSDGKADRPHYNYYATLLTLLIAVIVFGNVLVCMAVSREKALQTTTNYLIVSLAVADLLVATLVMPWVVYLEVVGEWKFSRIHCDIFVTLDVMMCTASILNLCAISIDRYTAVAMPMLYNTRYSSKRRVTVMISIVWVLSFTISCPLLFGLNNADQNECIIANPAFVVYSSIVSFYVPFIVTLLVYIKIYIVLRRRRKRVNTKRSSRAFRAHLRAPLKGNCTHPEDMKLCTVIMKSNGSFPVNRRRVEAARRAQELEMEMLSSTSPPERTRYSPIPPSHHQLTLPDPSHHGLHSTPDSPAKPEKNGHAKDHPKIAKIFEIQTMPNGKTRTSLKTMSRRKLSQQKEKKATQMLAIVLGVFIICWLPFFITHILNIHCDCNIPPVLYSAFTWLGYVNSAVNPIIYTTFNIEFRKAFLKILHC
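DiscoveRx PathHunter D2 beta-arrestin cells (2,100/well) attached overnight, then compound-stimulated 90 min at 37 C in HBSS/10 mM HEPES/0.1% Tween-20 buffer; beta-galactosidase complementation read by luminescence after 1 h at ambient temperature. Dopamine 57 uM final (EC100) as control.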
D2 PAM-1: Beta-Arrestin HTS for Positive Allosteric Modulators of the Human D2 Dopamine Receptor: Potentiators; DiscoveRx D2 beta-arrestin cells, luminescence, 90 min; 100% = 57 uM dopamine signal; 0.23% of 360,000 active; AID 624464, 2012; D(2) dopamine receptor (Homo sapiens), P14416; potentiation, % (no concentration beside the values); in the data active = potentiation above about 50%; inconclusive = mostly about 30% to 49%
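PathHunter D2 cells, attached overnight at 37 deg C, received compound in DMSO plus dopamine at EC20 (50 nM final) for 90 min at 37 deg C. Beta-arrestin recruitment was read as luminescence after 1 h with detection reagent at ambient temperature.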
D2 antag: HTS Assay for Allosteric Antagonists of the Human D2 Dopamine Receptor: Primary Screen for Antagonists; HEK293 TREx D2 cells, calcium flux, dopamine EC80; 2% of 340,000 active; inhibition, % at 10 µM; D(2) dopamine receptor (Homo sapiens), P14416; in the data active = inhibition above about 30%; inactive = below that, where a call was filed; also: 0% is about no effect
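In this primary screen, negative modulation is detected by tracking calcium flux after an EC80 dopamine challenge in inducible HEK293 T-REx D2 cells preexposed to test compound for 180 s.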
D2 ag-2: HTS Assay for Allosteric Agonists of the Human D2 Dopamine Receptor: Primary Screen for Agonists; HEK293 T-REx D2 cells, calcium flux agonist mode; 0.53% of 340,000 active; AID 485358, 2010; D(2) dopamine receptor (Homo sapiens), P14416; activation, % at 2 µM;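 active = activation over 3 SD above normal in the single-dose calcium agonist read, cut at about 30% in these data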; also: 0% is about no effect
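Agonism is scored from calcium flux in a force-coupled, inducible HEK293 cell line expressing D2, read kinetically for 180 s after compound addition against dopamine controls.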
D2 PAM-2: HTS Assay for Positive Allosteric Modulators of the Human D2 Dopamine Receptor: Primary Screen for Potentiators | HEK293 T-REx D2, calcium flux, EC20 dopamine potentiation | potentiation, % at 10 µM | 0.34% of 340,000 active | AID 485347, 2010;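 active = potentiation over 3 SD above the plate norm, cut at about 30% in these data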; also: 0% is about no effect
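Potentiation of an EC20 dopamine calcium response measured kinetically over 180 s, after a preceding 180 s compound-only read flagging agonists. Cells: inducible Hek293 Trex D2 line, 4000/well, cultured overnight at 30 C before dye loading.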
Numbers without * were called inactive; ? = inconclusive; / = not tested or not shown. Most compounds without a hit are left out; they make up all but 2.4% or so of the library.

SMILES | D2 ag-1 | D2 PAM-1 | D2 antag | D2 ag-2 | D2 PAM-2
CCC(=O)Nc1cc(C(=O)NCC2CCCN2CC)c(OC)cc1N(C)C (stereo unspecified) | 0 | -21 | 73* | 1 | -21
CC(C)CCn1c(-c2nonc2N)nc2ccccc21 | 0 | -17 | 7 | 1 | 33*
CC(C)c1cccc(C(C)C)c1NC(=O)c1ccccc1 | -4 | 0 | 43* | -2 | -12
O=C(Cn1cccc1C(=O)c1ccccc1)NCCCN1CCOCC1 | -1 | -21 | 4 | 1 | -6
O=C(c1cccs1)N1CCN(c2ccccc2)CC1 | -2 | -4 | 31* | 0 | -2
COc1ccc(OC)c(/C=C/C(=O)Nc2ccc3c(c2)CCC3)c1 | -2 | -42 | 49* | -1 | -26
COc1cccc(CNC(=O)Cn2ncn3nc(-c4cccs4)cc3c2=O)c1 | / | / | / | / | 4
CN1CCN(C(c2ccc(F)cc2)c2nnnn2Cc2cccs2)CC1 (stereo unspecified) | -5 | -18 | / | / | /
CCn1nnnc1SCC(=O)N1CCCCC1 | -3 | -1 | -2 | 0 | 2
Cc1cccc(C)c1OCC(O)Cn1c2ccccc2c2ccccc21 (stereo unspecified) | -1 | 6 | -20 | -1 | -5
O=C(Nc1ccccc1)N1CCCc2ccccc21 | -2 | 18 | -15 | -1 | 47*
Cc1c(C)c2c(OCC(=O)NCC(=O)NCC(=O)O)cc3c(c2oc1=O)CCC(C)(C)O3 | 0 | 2 | -4 | -1 | 30*
NC1=NC(c2cccc(Cl)c2)n2c(nc3ccccc32)N1 (stereo unspecified) | / | / | / | / | -6
Cc1cccc(Nc2ncnc(N)c2[N+](=O)[O-])n1 | -4 | -5 | -26 | 1 | 4
O=C(NCCc1ccc(Cl)cc1)C(=O)NCC(c1ccco1)S(=O)(=O)c1ccc(Cl)cc1 (stereo unspecified) | / | / | / | 0 | -2
COc1ccc(N2CCN(CCCNC(=O)c3nnc(Cc4ccccc4Cl)o3)CC2)cc1 | / | / | / | 0 | -4
Cc1ccc(-n2ncc3c(=O)[nH]c(SCC(=O)N4CCOCC4)nc32)cc1 | -2 | 12 | -16 | -2 | 10
CC(=O)c1cccc(NC(=O)c2oc(=O)c3ccccc3c2-c2ccccc2)c1 | / | / | / | 0 | -6
O=C(NNC(=S)NCc1ccco1)c1ccc(Cl)s1 | -3 | 10 | 33* | 0 | 3
O=C(O)c1ccc(-n2nnnc2SCc2ccccc2F)cc1 | 1 | -8 | 37* | 1 | -31
NC(=O)c1c(NC(=O)Cc2ccccc2)sc2c1CCN(Cc1ccccc1)C2 | 3 | -11 | 47* | 1 | -18
Cc1cc(C(=O)NC2CCCC2)c2ccccc2n1 | 1 | -8 | / | / | -1
C=CCn1c(SCC(=O)Nc2cc(C)on2)nc2sc(C)c(C)c2c1=O | 2 | 0 | / | / | /
CC(=O)Nc1sc2c(c1CN1CCN(c3ccccn3)CC1)CCCC2 | -3 | -31 | -10 | 16 | -24
CS(=O)(=O)N1CCCC(C(=O)NCCCN2CCN(Cc3ccccc3)CC2)C1 (stereo unspecified) | -2 | -18 | 1 | -1 | 2
SMILES | D2 ag-1 | D2 PAM-1 | D2 antag | D2 ag-2 | D2 PAM-2
CCCCNC(=S)N(C)/N=C/c1ccc(F)cc1 | -1 | -21 | 91* | -2 | 7
O=C(NN=C1CCCC1)c1ccn[nH]1 | -2 | 8 | 42* | 0 | -1
O=C(CSc1nnc(CNC(=O)c2cccc(F)c2)n1-c1ccccc1)Nc1ccccc1F | / | / | / | 0 | /
Cc1cccnc1NC(=O)CSc1ccc2c(c1)OCCO2 | -1 | -2 | 32* | 2 | -1
COc1ccc(-n2nc(C(=O)N3CCN(c4ccc(F)cc4)CC3)c3ccccc3c2=O)c(OC)c1 | -1 | -5 | 34* | 9 | -15
CCOC(=O)C1(CCc2ccccc2)CCN(Cc2c(O)cccc2OC)CC1 | -4 | -2 | 37* | 0 | -20
CSCCC(NC(=O)OC(C)(C)C)C(=O)Oc1ccc2c(=O)c(-c3ccc4c(c3)OCCO4)coc2c1 (stereo unspecified) | -5 | -5 | 33* | 0 | 10
CCc1cc2c(cc3c(=O)n(CC(=O)NCCCN4CCCCCC4)nc(CC)n32)s1 | -6 | -1 | 33* | -1 | -21
CCN(CC)c1ccc(/C=C/c2cc(-c3ccccc3)c3ccccc3n2)cc1 | 2 | -3 | 43* | 54* | -6
N#Cc1ccc(NC(=O)COC(=O)c2cccc(S(=O)(=O)N3CCCC3)c2)cc1 | -6 | -11 | / | / | /
Cc1cc(Cl)c2oc(C(=O)N3CCOCC3)c(C)c2c1 | -2 | -7 | / | / | /
CCN(CC)C(=O)C1CC(c2ccc(OC)cc2)=NO1 (stereo unspecified) | -2 | -20 | 31* | -1 | 9
COCCNC(=S)N(CCc1c(C)[nH]c2ccc(F)cc12)Cc1cccs1 | -1 | -12 | 30* | 2 | -1
c1ccc(-c2nccc(-c3ccc(-n4cnc5ccccc54)cc3)n2)cc1 | -3 | -10 | -5 | 0 | 4
COc1ccc(OC)c(CNS(=O)(=O)c2ccc(-c3coc(C)n3)cc2)c1 | / | / | / | 0 | -6
COc1ccccc1OCC(=O)Nc1ccc2c(c1)OCO2 | -8 | -7 | 32* | 0 | 0
O=C(CNS(=O)(=O)c1ccccc1)OCC(=O)c1cccc([N+](=O)[O-])c1 | -17 | -31 | 11 | 1 | 1
CC(C)c1nn2c(=O)cc(COC(=O)c3ccccc3NC(=O)C3CCCCC3)nc2s1 | / | / | / | -1 | 3
O=c1c2ccccc2oc2ccc(-c3ccc4cc[nH]c4c3)cc12 | 4 | -7 | / | / | /
CC1(C)ON(C2CCCCC2)[C@H]2c3nc4ccccc4n3C[C@H]21 | 0 | 0 | 39* | 2 | 1
COCCCN1C(=O)c2ccc(C(=O)Nc3cccc(OC)c3)cc2C1=O | -1 | -2 | 13 | 0 | 0
